APOBEC3G inh: APOBEC3G DNA deaminase inhibitors, primary screen, biochemical, fluorescence, single-stranded DNA substrate, uHTS; DNA dC->dU-editing enzyme APOBEC-3G (Homo sapiens), Q9HC16; recombinant A3G, ssDNA deamination FAM/TAMRA fluorescence; inhibition, % at 20 µM; actives 0.28% (n = 330,000);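 active = inhibition of at least 40% at 20 µM, with no more than 30% in the related APOBEC3A deaminase screen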;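 note: plate controls were DMSO wells with A3G for no effect and wells lacking A3G enzyme for full effect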
NRP1-CendR mod: modulators of CendR peptide binding to NRP-1, primary screen, biochemical, fluorescence polarization, uHTS | Neuropilin-1 (Homo sapiens), O14786 | FAM-RPARPAR peptide binding to NRP-1 | inhibition, % at 25 µM | actives 0.85% (n = 360,000) | AID 602438, 2012;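 active = inhibition or corrected inhibition above about 18%, plus a signal ratio from 0.5 to 1.5, limit read from the data, passing the limit was not always enough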
APOBEC3A inh: APOBEC3A ssDNA deaminase inhibitors, primary screen, selectivity assay for APOBEC3G inhibitor project, biochemical, FAM/TAMRA oligo cleavage fluorescence | inhibition, % at 20 µM | actives 0.41% (n = 330,000) | recombinant A3A, FAM/TAMRA ssDNA deamination fluorescence | AID 493011, 2011 | DNA dC->dU-editing enzyme APOBEC-3A (Homo sapiens), P31941;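 active = at least 40% inhibition at 20 µM here, with at most 30% in a related deaminase screen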;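 note: plate controls were A3A with DMSO for no effect and wells lacking A3A enzyme for full effect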
ADAM17 inh: ADAM17 inhibitors, primary screen, biochemical, QFRET | Disintegrin and metalloproteinase domain-containing protein 17 (Homo sapiens), P78536 | recombinant ADAM17, EDANS/DABCYL FRET peptide cleavage | inhibition, % at 6.95 µM | actives 0.83% (n = 370,000) | AID 720648, 2013;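 active = inhibition above the mean of compounds lying between control limits plus 3 SD, set per campaign, cut at about 8.5% in these data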;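 note: 0% = DMSO-only wells as the low control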
ADAM10 inh: human ADAM10 inhibitors, primary screen, biochemical, QFRET, HTS; AID 720582, 2013; inhibition, % at 7 µM; actives 0.62% (n = 370,000); Disintegrin and metalloproteinase domain-containing protein 10 (Homo sapiens), O14672; recombinant ADAM10, EDANS/DABCYL FRET peptide cleavage, 3 h;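 active = inhibition above a per-campaign cutoff equal to the mean of compounds falling between control-based bounds plus 3 SD, cut at about 20% in these data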;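 note: 0% = DMSO wells while the 100% control is not disclosed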
ADAM10 confirm: human ADAM10 inhibitors, confirmation, biochemical, QFRET, triplicate. shares compounds with ADAM10 inh. ADAM10 QFRET peptide cleavage, EDANS fluorescence. inhibition, % at 6.95 µM. actives 1% (n = 2,100). AID 743208, 2013;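 active = inhibition above about 20% chosen separately for each screening run, limit read from the data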;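 note: 0% = DMSO wells and 100% = marimastat wells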
ADAM17 counter: ADAM17 inhibitors, counter-screen for ADAM10 exosite inhibitor project, biochemical, QFRET, high throughput; shares compounds with ADAM10 inh; ADAM17 QFRET peptide cleavage, EDANS fluorescence; inhibition, % at 6.95 µM; actives 0.5% (n = 2,100); AID 743214, 2013;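 active = mean triplicate inhibition above the solvent-only control wells' mean plus 3 SD, cut at about 12% in these data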;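 note: 0% = DMSO wells and 100% = marimastat wells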
ADAM10 counter: ADAM10 inhibitors, counter-screen for ADAM17 exosite inhibitor project, biochemical, FRET, human ADAM10; inhibition, % at 6.95 µM; shares compounds with ADAM17 inh; actives 47% (n = 2,900); AID 743256, 2014; recombinant ADAM10, EDANS/DABCYL FRET peptide cleavage, 3 h;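 active = mean inhibition over the triplicate runs exceeds the activity threshold set in the earlier primary screen, cut at about 20% in these data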;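 note: 0% = DMSO wells and 100% = marimastat wells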
ADAM17 confirm: ADAM17 inhibitors, hit retest, confirmation, biochemical, QFRET peptide cleavage; shares compounds with ADAM17 inh; recombinant ADAM17, EDANS/DABCYL QFRET peptide cleavage; inhibition, % at 6.95 µM; actives 65% (n = 2,900); AID 743257, 2014;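 active = mean inhibition across replicates above the hit cutoff set in the primary screen, cut at about 8.5% in these data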;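 note: 0% = DMSO wells and 100% = marimastat wells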
* = called active by the depositor; . = no result given. In the library only some 2.4% were active in any assay of this set; here they are far more common.

SMILES	APOBEC3G inh	NRP1-CendR mod	APOBEC3A inh	ADAM17 inh	ADAM10 inh	ADAM10 confirm	ADAM17 counter	ADAM10 counter	ADAM17 confirm
Cc1sc2nc(SCC(=O)NCCO)n(C)c(=O)c2c1C	-4	2	0	1	3	.	.	.	.
O=C(CSc1nnc(-c2ccccc2)n1-c1ccc(Cl)cc1)Nc1cccc2ccccc12	.	.	.	1	1	.	.	.	.
O=C(O)CSC1CC(=O)N(c2ccc(Cl)cc2)C1=O (centres undefined)	1	-2	1	-2	-4	.	.	.	.
Fc1ccc(C2=Nn3c(nnc3C3CCCCC3)SC2)cc1	.	.	.	-2	0	.	.	.	.
Cc1cccc(C)c1OCC(=O)N(Cc1ccc(Cl)cc1)C1CCS(=O)(=O)C1 (centres undefined)	-4	-3	-7	9.2*	20*	-2	0	-3	2
CCOC(=O)C1=CCC(c2ccccc2)N(S(=O)(=O)c2ccccc2)C1 (centres undefined)	.	7	.	15*	22*	3	1	13	6
Cc1ccc(C)c(C(=O)COC(=O)CCCC(=O)Nc2cc(C(F)(F)F)ccc2Cl)c1	0	-11	0	9.8*	20*	4	2	25*	11*
O=C(Nc1ccccc1)OCC1COC(c2ccccc2)(c2ccccc2)O1 (centres undefined)	.	11	.	11*	25*	9	3	24*	12*
CC(=NNC(=O)CSc1nnc(-c2ccc(C(C)(C)C)cc2)n1-c1ccccc1)c1cccc2ccccc12	.	.	.	8.9*	23*	14	4	17	13*
Oc1ccc(Cl)cc1-c1cc(-c2cccc(Br)c2)n[nH]1	-1	-16	1	10*	25*	13	4	31*	17*
Cc1ccc(NC(=O)COC(=O)c2c(C)nn(-c3ccccc3)c2C)cc1	2	4	7	-7	-13	.	.	.	.
COC(=O)[C@]12C[C@H](CC(=O)N3CCN(C(=O)C4CC4)CC3)C(=O)N(Cc3cccc4ccccc34)C1=C[C@H](C(C)C)O[C@@H]2C1CC1	.	.	.	-3	8	.	.	.	.
O/N=C/c1cc(Br)ccc1OCc1cccc(F)c1	1	-2	-5	11*	28*	4	1	18	9.5*
Cc1ccccc1-n1c(SCC(=O)N/N=C/c2c(C)nn(-c3ccccc3)c2C)nc2ccccc2c1=O	3	-3	3	11*	21*	7	2	33*	16*
CCOC(=O)CC[C@@]1(C(=O)OCC)C[C@@H](CC(=O)NCC23CC4CC(CC(C4)C2)C3)C(=O)N2CCCC=C21	.	.	.	-1	5	.	.	.	.
O=C(NCc1ccc(F)cc1)C1CCCN(S(=O)(=O)c2ccc(Br)s2)C1 (centres undefined)	-8	-1	1	1	3	.	.	.	.

Screening data as filed in PubChem.
